Assay results reported in ChEMBL document CHEMBL3988442, “University of Dundee, Small-Polar-MMV Screening Library” (2021).
Screen size: about 48,000 compounds; about 13,000 (27%) showed an effect of 50% or more. This is one part of the list.

tested on: Wolbachia pipientis; assay: Anti-Wolbachia Cell-Based Screen; format: functional; design: scale not given: in the data most compounds retested in dose-response had high values; details: 5 µM

| Structure (SMILES) | Percent Effect |
| --- | --- |
| CC(C)c1nc(C2CCCN(C(=O)CCCn3cccn3)C2)no1 (stereo unspecified) | 95.04% |
| NC(=O)c1cccc(OCC(=O)N2CCCC(n3ccnc3)C2)c1 (stereo unspecified) | 113% |
| Cc1cc(=O)n2ncnc2n1CC(O)c1cc(Cl)ccc1Cl (stereo unspecified) | -47.28% |
| O=S(=O)(c1cccnc1)N1CCC(OCCCc2ccccc2)C1 (stereo unspecified) | -0.692% |
| CN(C)C(=O)c1cccc(NC(=O)c2cnn(C)c2)c1 | -1.797% |
| O=C(N[C@@H]1CNCCC[C@H]1O)c1ccc(OCc2ccccc2)cc1 | -1.908% |
| CCc1ncc(C(=O)N2CCn3c(CC)nnc3C2)s1 | -2.408% |
| CCOc1ncccc1CNC(=O)Nc1ccc(OC)c(OC)c1 | 124% |
| CC1COCCN1C(=O)NCCn1ccnc1 (stereo unspecified) | 4.662% |
| COCc1noc(Cn2ccc3ccccc3c2=O)n1 | -17.57% |
| CCN1C(=O)C2(CCOCC2)c2cc(NC(=O)c3cnoc3C)ccc21 | -1.334% |
| Nc1cc(C(=O)N2CCC3(CC2)Nc2ccccc2NC3=O)ccn1 | 3.743% |
| CC(C)(C)n1cc(CNC2CCN(C(=O)c3ccco3)CC2)cn1 | -4.791% |
| CCc1ccc(C(=O)NC(C)c2ccc(S(C)(=O)=O)c(F)c2)o1 (stereo unspecified) | 2.681% |
| CCN1C(=O)CC(N(C)Cc2nc3ccccc3c(=O)[nH]2)C1=O (stereo unspecified) | -2.279% |
| CCn1cc(CN2C[C@H]3CC[C@@H]2CN(C(=O)c2ccncc2)C3)cn1 | 5.818% |
| CCN1CC(C(=O)N2CC(Oc3ccccc3F)C2)CC1=O (stereo unspecified) | -11.41% |
| O=C(Cc1ccc(O)c(F)c1)N1CCC2(CCNCC2)CC1 | 3.875% |
| CNS(=O)(=O)c1cccc(C(C)NCc2ccncc2)c1 (stereo unspecified) | -20.6% |
| O=C(CCn1cnnn1)N1CCCC(CO)(CCc2ccccc2)C1 (stereo unspecified) | -14.03% |
| CN(C)CC1CN(Cc2c(Cl)ccc3cccnc23)CCO1 (stereo unspecified) | -12.27% |
| Cc1nc(CN(C)C2CCN(CCn3cc(C#N)cn3)C2)no1 (stereo unspecified) | 105.6% |

| Structure (SMILES) | Percent Effect |
| --- | --- |
| O=C1CC(c2ccncc2)c2c(c(C(=O)O)cn2-c2ccc(F)cc2)N1 (stereo unspecified) | 5.752% |
| CCOc1ccccc1CC(=O)N1C[C@H](C2CC2)[C@@H](N)C1 | 104.9% |
| O=c1[nH]c(CN2CCOC(Cn3cccn3)C2)nc2ccccc12 (stereo unspecified) | 108.3% |
| Cc1nnc2n1CCN(Cc1csc(-c3ncccn3)n1)C2 | 110.5% |
| Cc1nccnc1N1C[C@H](NC(=O)CNS(C)(=O)=O)[C@@H](C2CC2)C1 | -53.3% |
| Cc1cccc(N(CCC(N)=O)CC(=O)Nc2ccccc2)c1 | 2.508% |
| Cc1nc(C)n(CC2CCCN(Cc3cc(C#N)ccc3F)C2)n1 (stereo unspecified) | 126.4% |
| Cc1cc(-c2cnc(N(C)C)nc2C2CCCCN2C(=O)C2CC2)on1 (stereo unspecified) | 124.3% |
| Cn1cncc1C(=O)N1C[C@@H]2CCN(c3cnccn3)C[C@@H]2C1.O=C(O)C(F)(F)F | -2.415% |
| c1ncn(CC2CCCN2Cc2cn3ccsc3n2)n1 (stereo unspecified) | -12.38% |
| CC(C)n1cnnc1CN(C)Cc1ccc(CO)o1 | -7.369% |
| CCc1nnsc1C(=O)N(C)Cc1ccc(C)o1 | 0.8104% |
| CN1CCOC[C@H]1c1nc(C(C)(C)C)c[nH]1 | 12.45% |
| CCc1ccc(S(=O)(=O)N2CCC3(CC(C(=O)NC)=NO3)C2)cc1 (stereo unspecified) | 16.22% |
| CC(C)(C)c1nc(CN2CCCC2c2nnc3ccccn23)no1 (stereo unspecified) | 104.6% |
| CC(=O)N1Cc2cnc(C(C)(C)C)nc2C1 | -14.29% |
| CCc1c(C(=O)N2CC[C@H](N3CCOCC3)[C@H](CCCO)C2)csc1C | -10.58% |
| CN(C)C(=O)c1nc2c(s1)CCN(C(=O)c1ccc(Cl)cc1)CC2 | -17.04% |
| COCCN(Cc1cnn(C)c1)c1nc(C)nc2sccc12 | 10.56% |
| CCC(CC)Cn1ncc(N2CCOCC2)cc1=O | 7.831% |
| CCc1ocnc1C(=O)N1CCC(C2CCN(c3ncccn3)CC2)C1 (stereo unspecified) | -3.497% |
| COc1ccccc1S(=O)(=O)N1CCC(Oc2cccnn2)CC1 | -12.85% |

| Structure (SMILES) | Percent Effect |
| --- | --- |
| COC(C)c1noc(CN(C)c2ncc(Br)cn2)n1 (stereo unspecified) | 13.56% |
| Clc1ccc2[nH]c3c(c2c1)CCCC3c1nn[nH]n1 (stereo unspecified) | 91.29% |
| Cc1cccn2cc(CN3CCCC(O)C3)nc12 (stereo unspecified) | -5.177% |
| CN(Cc1noc2c1CCCC2)C(=O)C1Cc2ccccc2CN1C (stereo unspecified) | 9.151% |
| O=C(c1ccccn1)N1C[C@@H]2CC[C@H](C1)N(C(=O)CCc1ccsc1)C2 | -35.6% |
| Cc1ccc2nc(C(=O)N3CCC(CCn4cccn4)CC3)cn2c1 | -8.837% |
| CN(C)CC(=O)N1Cc2nc(C(=O)NCc3ccncc3)oc2C1 | -11.57% |
| O=C(NCc1ccccn1)[C@]12COC[C@H]1CN(Cc1cccnc1)C2.O=C(O)C(F)(F)F.O=C(O)C(F)(F)F.O=C(O)C(F)(F)F | 99.25% |
| Cc1cnn(CC2CCCN2C(=O)c2n[nH]c(=O)c3ccccc23)c1 (stereo unspecified) | 115% |
| Cc1n[nH]cc1CNCc1ccnc(OCC(F)(F)F)c1.Cl | -12.37% |
| CCOC(=O)N1CCN(C(=O)c2ccc3ccn(C)c3c2)CC1 | 0.8286% |
| CCOCC1c2c(ncn2C(C)C)CCN1C(=O)C1CC1 (stereo unspecified) | 9.389% |
| CC(C)(C)n1ccc(C(=O)N2CCCC(c3ncc[nH]3)C2)c1 (stereo unspecified) | -9.494% |
| CCn1nc(C)c(CN(CCCN(C)C)Cc2ccccn2)c1C | 80.15% |
| Cn1c(-c2ccccc2Cl)nc2cc(C(=O)NCCS(C)(=O)=O)cnc21 | 0.8241% |
| c1cncc(-c2noc(CCNc3ncnc4c3CCNCC4)n2)c1 | -0.2436% |
| Cn1ccnc1C(NCc1csc(Br)c1)c1ccccc1 (stereo unspecified) | -0.294% |
| Cc1ccc(C)c(NS(=O)(=O)c2cc3c(c(C(=O)O)c2)OCCO3)c1 | 110.3% |
| O=C1CC2(CCN(CCCO)CC2)CN1Cc1ccc(F)c(F)c1 | 111.9% |
| O=C(O)CC(NC(=O)c1cc(Br)c[nH]1)c1ccccc1 (stereo unspecified) | 7.291% |
| Cc1ccccc1C(C)NC(=O)c1ccc(=O)n(C)c1 (stereo unspecified) | 28.6% |
| CCS(=O)(=O)NC[C@]12COC[C@H]1CN(Cc1ccsc1)C2.O=C(O)C(F)(F)F | -7.396% |

| Structure (SMILES) | Percent Effect |
| --- | --- |
| Cn1cc(C(=O)CC2CCCN2C(=O)c2c[nH]c3ccccc23)cn1 (stereo unspecified) | 107.8% |
| CCOCc1ncn2c1CN(C(=O)c1ccoc1)CC2 | -9.138% |
| Cn1cnnc1C1CCCN(C(=O)NCCOc2ccccc2)C1 (stereo unspecified) | 6.909% |
| CC(C)c1ccc(S(=O)(=O)Cc2nc(N)nc(N(C)C)n2)cc1 | 13.19% |
| Fc1cccc2c1CCC2NCc1ccc(N2CCOCC2)cc1 (stereo unspecified) | 19.23% |
| Cc1nn(C)c(C)c1C1CCCN1CCOc1ccccc1C#N (stereo unspecified) | -7.684% |
| CC(C)c1nccn1-c1cncc(C2CCCN2Cc2cccnc2)n1 (stereo unspecified) | 151.3% |
| Cc1nsc(NC(=O)N2CCC(C(C)(C)O)CC2)n1 | -12.37% |
| O=C(COc1ccccc1O)N1CCOC(C(F)(F)F)C1 (stereo unspecified) | 13.92% |
| O=C(c1ccncc1)N1CCc2c(COCC3CC3)cncc2C1 | -2.638% |
| Cc1cc(C)n(CC(C)CNC(=O)N(C)Cc2ccco2)n1 (stereo unspecified) | 23.18% |
| CN(C)c1cc(C(=O)N2CCCN(Cc3nccn3C)CC2)ccn1 | 107% |
| CCCN(CCc1ccccn1)C(=O)Cn1cnnn1 | 104.6% |
| Cl.c1cc(CNCc2ccc(Cn3cncn3)cc2)c2c(c1)OCCO2 | 98.52% |
| O=C(c1ccc2c(c1)[nH]c(=O)n2[C@H]1CC[C@H](O)CC1)N1CCOCC1 | 1.877% |
| CC(C)(C)CCNc1nccc(-c2c[nH][nH]c2=O)n1 | 100.4% |
| COC(=O)COc1cccc(NS(=O)(=O)c2cc(C(=O)O)cs2)c1 | 15.7% |
| Cn1cnc(S(=O)(=O)N2CCN(Cc3ccco3)CC2)c1Cl | -3.277% |
| CC(C)OCCSCc1nnc(-c2cccc(F)c2)o1 | -1.35% |
| Cn1cc(C(=O)NC[C@@H]2OC[C@H]3CN(Cc4ccco4)CC[C@H]32)cn1.O=C(O)C(F)(F)F | 1.243% |
| CCCNc1ncc(CN2C[C@H]3CC[C@@H]2CN(C2CCOCC2)C3)cn1 | 7.731% |
| CC(C)(C)c1nccc(N2CCN(C3CCS(=O)(=O)C3)CC2)n1 (stereo unspecified) | -14.65% |

| Structure (SMILES) | Percent Effect |
| --- | --- |
| Cc1nc(NC(=O)OC(C)(C)C)sc1C#N | 16.95% |
| CCOCC1CN(C(=O)N2CCCC2)Cc2cnn(C)c21 (stereo unspecified) | 85.37% |
| O=C(c1ccccn1)N1CCC(c2nccn2Cc2ccncc2)CC1 | 7.014% |
| Cc1ccc(CN(C)Cc2cnc(N3CCOCC3)s2)o1 | 116.2% |
| CCOCCCNC(=O)c1cn(CC)nc1C | 9.774% |
| CCn1ccnc1CN1CCCC(CO)(CCCc2ccccc2)C1 (stereo unspecified) | 6.615% |
| CCc1noc(-c2cccc(OCC(=O)NC(C)C)c2)n1 | 95.64% |
| c1cncc(COCC2CN(Cc3ccco3)Cc3ccnn3C2)c1 (stereo unspecified) | -0.3306% |
| Cc1cnn(CC2CN(CC(=O)N(C)c3nccs3)CCO2)c1 (stereo unspecified) | 4.22% |
| Cc1noc(C)c1CN(C)Cc1csc(-c2ccc(F)cc2)n1 | 17.5% |
| CC(=O)c1cc(Br)cc(F)c1OCC(=O)NC(C)C | 60.24% |
| CCn1ccnc1CNC1CC(=O)N(CCc2cccc(Cl)c2)C1 (stereo unspecified) | 120.9% |
| Cc1ccc(-c2cc(C(=O)NCC3CCOC3)n[nH]2)s1 (stereo unspecified) | -13.79% |
| Cc1cnn(CC2CN(Cc3cccc(C(N)=O)c3)CCO2)c1 (stereo unspecified) | 99.45% |
| N#CCCN(Cc1ccco1)C(=O)Cc1ccc(-n2cnnn2)cc1 | -12.81% |
| CC(C)c1nn(C)c(N2CCOCC2)c1CNCCS(C)(=O)=O | -4.469% |
| CCOc1ccc(-c2ccnc(C)n2)cc1C(=O)O | -6.535% |
| O=C(c1ccc2c(c1)CCCC2)N1CCn2ncnc2C1 | 90.14% |
